Bioassay records as filed in PubChem.
HT1080-NT tox – kills 2HG-producing HT-1080-NT fibrosarcoma cells; HT-1080-NT fibrosarcoma viability, CellTiter-Glo ATP luminescence, 48 h; Potency, µM (titrated, usually from 46.1 µM), for the others: top-dose activity, negative = less viability, most hits filed as cytotoxic; 1.6% of 360,000 active; AID 686970;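 also: NT is the 2HG producing partner of a matched IDH1 knockdown line; potency is read from the fitted curve at half-maximal effect; 0% = DMSO-treated cells and -100% = media-only wells without cells; nearly all actives have a fitted effect of over 55% in size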
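Toxicity toward the 2HG-producing NT line was scored as %Activity, normalised to DMSO and no-cell wells, from CellTiter-Glo luminescence after 48 hours' treatment.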
IL1B secr inh – inhibitors of inflammasome signaling (IL-1 beta secretion) | THP-1 LPS/ATP IL-1B secretion, AlphaLISA, 16 h; active compounds read low | activity change, % at 57.5 µM | 4.7% of 360,000 active; in the data active = activity change below about -50%; inconclusive = mostly about -30% to -49%
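Secreted IL-1B measured by AlphaLISA bead assay after 16 h compound exposure of THP-1 cells; compounds (final up to 57.5 uM) added 1 h before LPS (250 ng/mL) and ATP (1.25 mM) stimulation; lower signal means less secretion.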
ELG1 repair inh – blocks ELG1-dependent DNA repair in HEK293T cells; Potency, µM (doses to about 46.1 µM), inactives show at the top dose activity change, negative = inhibition, usual class: inhibitors; 2.3% of 330,000 active; HEK293T ELG1-luciferase reporter, luminescence, 16 h; DNA damage induced by 5-fluorouridine; also: potency is read from the fitted curve at half-maximal effect; nearly all actives have a fitted effect of over 55% in size
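HEK293T cells expressing luciferase-tagged ELG1 (2,000/well) received 5-Fluorouridine plus compound or DMSO for 16 hr at 37 °C. Luciferase was read by ONE-Glo luminescence after 30 min at room temperature.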
HT1080 IDH1KD tx – HT-1080 IDH1 knockdown cell toxicity (counter line) | 2% of 360,000 active | Potency, µM (titrated, usually from 46.1 µM), for inactives: top-dose activity, negative = toxicity, most hits filed as cytotoxic | HT-1080 IDH1 knockdown viability, ATP luminescence, 48 h;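 also: potency is read from the fitted curve at half-maximal effect; 0% = DMSO wells and -100% = cell-free medium wells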
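Viability of IDH1-knockdown HT-1080 fibrosarcoma cells was assessed by CellTiter-Glo after 48 h at 37 °C with titrated compound; concentration-effect curves were classified by fit quality and response size.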
TDP1 cell noCPT – qHTS for Inhibitors of human tyrosyl-DNA phosphodiesterase 1 (TDP1): qHTS in cells in absence of CPT | DT40 Tdp1-/- hTDP1 cells, no CPT, ATP luminescence, 48 h | Potency, µM (top dose mostly 46.2 µM), for inactives: at the highest dose activity change, negative = growth inhibition, usual class: inhibitors | 15% of 420,000 active; also: potency is read from the fitted curve at half-maximal effect; nearly all actives have a fitted effect of over 55% in size
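Camptothecin absent (DMSO only). Human TDP1-complemented DT40 knockout cells, 400 cells/well, 37 °C for minimum 48 hr; ATP measured via CellTiter-Glo, 30 min dark incubation, luminescence.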
TDP1 cell CPT – growth inhibition of DT40 Tdp1-/-;hTDP1 cells with camptothecin (screen for TDP1 inhibitors); chicken DT40 Tdp1-/-;hTDP1 cells + 20 nM CPT, ATP luminescence, 48 h; Potency, µM (titrated, usually from 46.2 µM), without a hit: at the top dose activity change, negative = growth inhibition, usual class: inhibitors; 12% of 420,000 active; also: potency is read from the fitted curve at half-maximal effect; nearly all actives have a fitted effect of over 55% in size
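Cell growth measured by CellTiter-Glo luminescence after a minimum 48 h, 37 C compound exposure with 20 nM CPT in Tdp1-knockout DT40 cells stably expressing hTDP1, seeded 400/well; qHTS titration format.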
Starred values were filed as active, the others as inactive; [ ] = another dose, or the depositor's remark. Compounds with a hit are over-represented: about 19% of the library has one in this group of screens. Unless noted, calls follow the shape of the dose curve; as a rule, active = well fitted curve in the direction sought with a large enough effect; inconclusive = small, poorly fitted or top-dose-only effect, or another doubt; inactive = no such curve, though single readings can be large; an effect the other way counts as inactive or inconclusive. Unless noted, % is scaled to controls: 0 for no effect and ±100 for the full control effect.

`CCCn1c(CCC(=O)Nc2cccc(C)c2C)nc2cccnc21` gave TDP1 cell noCPT inconclusive and TDP1 cell CPT -29.5%.
For Cc1c(CN2CCC(C(=O)Nc3ccc(Oc4ccccc4)nc3)CC2)cnn1C the results were HT1080-NT tox -1.3%, IL1B secr inh 27.4, ELG1 repair inh -8.5%, HT1080 IDH1KD tx 5.0%, TDP1 cell noCPT 14.2% and TDP1 cell CPT 11.1%.
`Cc1cc(=O)c(C(=O)N(C)CCc2ccccn2)c2n1-c1ccccc1SC(c1ccsc1)C2` (centres undefined) gave TDP1 cell noCPT 3.1% and TDP1 cell CPT -6.5%[9.04 µM].
CCOc1cc(C2C(C(=O)OC)=C(C)NC3=C2C(=O)c2ccccc23)cc(Br)c1OCC (centres undefined) was read as TDP1 cell noCPT 5.17µM* and TDP1 cell CPT inconclusive.
Screening Cc1cc(C(=O)CSc2nc3ccccc3c(=O)[nH]2)c(C)n1CC1CCCO1 (centres undefined) returned HT1080-NT tox inconclusive, IL1B secr inh -18.2, ELG1 repair inh -0.5%, HT1080 IDH1KD tx -19.4%, TDP1 cell noCPT 10.3µM* and TDP1 cell CPT 13µM*.
CC1NC(=O)NC1CCCCC(=O)O (centres undefined) was read as HT1080-NT tox 23.4%, IL1B secr inh 7.4, ELG1 repair inh 0.4%, HT1080 IDH1KD tx 12.7%, TDP1 cell noCPT inconclusive and TDP1 cell CPT inconclusive.
For Cn1c(C(=O)NC2CCCCC2)cc2c(=O)n(C)c3ccccc3c21 the results were HT1080-NT tox 19.8%, IL1B secr inh -5.7, ELG1 repair inh inconclusive, HT1080 IDH1KD tx -1.0%, TDP1 cell noCPT 16.4µM* and TDP1 cell CPT inconclusive.
O=C(Cn1nnc(-c2ccccc2)n1)Nc1cccc(S(=O)(=O)N2CCCC2)c1 was read as HT1080-NT tox -12.8%, IL1B secr inh 6.5, ELG1 repair inh -9.1%, HT1080 IDH1KD tx -15.9%, TDP1 cell noCPT 20.6µM* and TDP1 cell CPT 18.4µM*.
`COCCNC(=O)C1(C)CCCN(C(=O)c2ccc(C(=O)OC)cc2)C1` (centres undefined) gave HT1080-NT tox 0.5%, IL1B secr inh 24.9, HT1080 IDH1KD tx 17.9%, TDP1 cell noCPT -1.7% and TDP1 cell CPT 0.4%.
CCCCC[C@H](O)/C=C/[C@@H]1[C@H]2C/C(=C/CCCC(=O)O)C[C@H]2C[C@H]1O was read as TDP1 cell noCPT -13.0% and TDP1 cell CPT -24.6%.
CC(C)C1CC(CCN)(c2ccccc2)CCO1 (centres undefined) was read as HT1080-NT tox -8.8%, IL1B secr inh -15.1, ELG1 repair inh -1.8%, HT1080 IDH1KD tx 3.6%, TDP1 cell noCPT -11.4% and TDP1 cell CPT inconclusive.
For CCCCCCOC(=O)C[N+](C)(C)CCOC1CC2CCC1(C)C2(C)C (centres undefined) the results were HT1080-NT tox -2.6%, IL1B secr inh -1.6, ELG1 repair inh inconclusive, HT1080 IDH1KD tx 5.4%, TDP1 cell noCPT inconclusive and TDP1 cell CPT inconclusive.
For CC(=O)N[C@@H](CCC(=O)O)C(=O)O the results were TDP1 cell noCPT -4.0% and TDP1 cell CPT 10.7%.
`Cc1nn(C)c2c1c(C(F)(F)F)cc(=O)n2C(C)C(=O)NCCc1ccc(Cl)cc1` (centres undefined) gave TDP1 cell noCPT inconclusive and TDP1 cell CPT 14.6µM*.
`COCCn1c(=O)[nH]c2cc(C(=O)N3CCN(c4ccc(Cl)cc4)CC3)ccc2c1=O` gave HT1080-NT tox 4.4%, IL1B secr inh 9.4, ELG1 repair inh 18.3µM*, HT1080 IDH1KD tx -9.8%, TDP1 cell noCPT 6.51µM* and TDP1 cell CPT 5.8µM*.
`CC(=O)CC1OC(=O)C(Br)=C1NCc1ccccc1` (centres undefined) gave HT1080-NT tox 3.55µM*, IL1B secr inh -99.8*, ELG1 repair inh inconclusive, HT1080 IDH1KD tx 0.891µM*, TDP1 cell noCPT 1.46µM* and TDP1 cell CPT 0.92µM*.
For CC1=C(C(=O)Nc2ccc(C)cc2C)C(CC(C)C)n2nc(SCc3ccccc3C)nc2N1 (centres undefined) the results were TDP1 cell noCPT 11.6µM* and TDP1 cell CPT 10.3µM*.
Nc1c(-c2ccc(F)c(F)c2)nc2ncccn12 was read as HT1080-NT tox 12.1%, IL1B secr inh -5.8, HT1080 IDH1KD tx 17.1%, TDP1 cell noCPT -3.9% and TDP1 cell CPT 11.9%.
For N#CCCN(C(=O)COC(=O)CCN=C1NS(=O)(=O)c2ccccc21)c1ccc(F)cc1 the results were HT1080-NT tox 2.6%, IL1B secr inh 9.2, ELG1 repair inh -3.7%, HT1080 IDH1KD tx -0.2%, TDP1 cell noCPT -14.8% and TDP1 cell CPT -20.8%.
For CS(=O)(=O)c1nc(-c2ccccc2)cc(-c2ccccc2)c1C#N the results were HT1080-NT tox 23.1µM*, IL1B secr inh -56.4*, ELG1 repair inh inconclusive, HT1080 IDH1KD tx inconclusive, TDP1 cell noCPT 2.91µM* and TDP1 cell CPT 1.46µM*.
COc1ccc2c(c1)CC(C(=O)NCCN1CCN(c3cccc(Cl)c3)CC1)CO2 (centres undefined) was read as TDP1 cell noCPT 14.6µM* and TDP1 cell CPT 16.4µM*.
CCOC(=O)c1ccc(S(=O)(=O)NC2CCC(C)CC2)cc1 (centres undefined) was read as HT1080-NT tox -2.1%, IL1B secr inh 18.6, ELG1 repair inh 0.8%, HT1080 IDH1KD tx -4.9%, TDP1 cell noCPT 20.6µM* and TDP1 cell CPT 16.4µM*.
`Cc1ccc(-n2[nH]c(C)c(C=Nc3ccc(S(=O)(=O)Nc4nccs4)cc3)c2=O)cc1C` gave HT1080-NT tox inconclusive, IL1B secr inh 23.1, ELG1 repair inh inconclusive, HT1080 IDH1KD tx inconclusive, TDP1 cell noCPT 18.4µM* and TDP1 cell CPT 8.2µM*.
Screening COc1cc(CN2CCN(Cc3ccc(SC)cc3)CC2)cc(OC)c1O returned HT1080-NT tox 1.3%, IL1B secr inh 13.8, ELG1 repair inh -8.0%, HT1080 IDH1KD tx 8.9%, TDP1 cell noCPT -17.8% and TDP1 cell CPT -20.6%.
Screening O=C(/C=C/c1ccc2ccccc2n1)N1CCN(S(=O)(=O)c2ccccc2F)CC1 returned HT1080-NT tox -11.8%, IL1B secr inh -75.6*, ELG1 repair inh 16.4µM*, HT1080 IDH1KD tx -20.9%, TDP1 cell noCPT 18.4µM* and TDP1 cell CPT 23.1µM*.
Screening CCN1C(=O)[C@H]2[C@H]3CN=C(SCc4ccc(Cl)cc4)N3[C@@](C)(C(=O)OC)[C@H]2C1=O returned HT1080-NT tox 17.4%, IL1B secr inh -15.1, ELG1 repair inh -1.9%, HT1080 IDH1KD tx 12.7%, TDP1 cell noCPT inconclusive and TDP1 cell CPT inconclusive.
